# How the values were obtained:
# Assay type in all cases: functional
# [1] = biological target: Solute carrier family 2, facilitated glucose transporter member 1 (Homo sapiens) (UniProt P11166); assay: ST_JUDE_LEISH: Cytotoxicity at 2uM final concentration against transgenic Leishmania Mexicana promastigotes LmGLUT1 that are glucose transport deficient and complemented with the human glucose transporter GLUT1. Activity is measured by DNA content using SYBR green in vitro
# [2] = biological target: Hexose transporter 1 (Plasmodium falciparum) (UniProt O97467); assay: ST_JUDE_LEISH: Cytotoxicity at 2uM final concentration against transgenic Leishmania Mexicana promastigotes LmPfHT that are glucose transport deficient and complemented with the Plasmodium falciparum hexose transporter. Activity is measured by DNA content using SYBR green in vitro
# [3] = biological target: Glucose transporter (Leishmania mexicana) (UniProt O61059); assay: ST_JUDE_LEISH: Cytotoxicity at 2uM final concentration against transgenic Leishmania Mexicana promastigotes LmGT2 that are glucose transport deficient and complemented with the L. Mexicana glucose transporter 2. Activity is measured by DNA content using SYBR green in vitro
# Sequence of Solute carrier family 2, facilitated glucose transporter member 1 (Homo sapiens) (P11166 whole entry): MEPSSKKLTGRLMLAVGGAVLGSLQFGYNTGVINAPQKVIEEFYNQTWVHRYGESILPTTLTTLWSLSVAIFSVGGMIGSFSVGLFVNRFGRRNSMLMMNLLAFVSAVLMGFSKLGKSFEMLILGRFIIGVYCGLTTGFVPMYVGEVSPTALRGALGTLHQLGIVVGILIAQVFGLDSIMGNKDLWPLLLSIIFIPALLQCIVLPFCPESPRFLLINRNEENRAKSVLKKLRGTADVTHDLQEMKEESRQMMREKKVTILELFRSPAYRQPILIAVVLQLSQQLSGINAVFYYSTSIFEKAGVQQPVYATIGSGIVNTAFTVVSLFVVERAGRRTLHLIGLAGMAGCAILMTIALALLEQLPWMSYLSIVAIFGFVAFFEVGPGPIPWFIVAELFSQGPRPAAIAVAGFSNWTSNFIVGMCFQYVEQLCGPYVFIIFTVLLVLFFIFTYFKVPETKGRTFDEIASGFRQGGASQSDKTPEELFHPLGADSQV
Structure (SMILES),inhibition [1] [%],inhibition [2] [%],inhibition [3] [%]
COc1ccccc1Oc1c(N(C)S(=O)(=O)c2ccc(C(C)C)cc2)nc(C(F)(F)F)nc1N(C)S(=O)(=O)c1ccc(C(C)C)cc1,0.63,1.97,1
COc1ccc(NC(=O)[C@H](C)Nc2cc(C)nc(NCC3CCCCC3)n2)cc1,5.31,3.39,3
Cc1nnc2c(NC(=O)NC(C)C)cc3cc(-c4ccc(CN5CCCCC5)cc4)ccc3n12,56,10.5,11
Cc1cc(CN2CC[C@H](NC(=O)c3ccc(Cl)c(Cl)c3)C2)ccc1OCCN1CCCC1,-1.05,1.81,-2.1
CC(C)(C)c1ccc(CN2CCC(NC(=O)c3ccc(-c4ccccc4Cl)s3)CC2)cc1,10.1,7.04,3.18
Cc1ccc(NC(=O)c2ccc(CN3CCCN(Cc4cccc(Cl)c4)CC3)cc2)cc1C,3.09,3.31,2.64
COc1ccc(NC(=O)c2cc(NC(=O)C3(N)CC3)c(=O)n(Cc3ccc(C(N)=O)cc3)c2)cc1,0.5,3.44,2.12
O=C(Nc1ccc(-c2cccc(-c3nc4ccccc4[nH]3)c2)cc1)c1cnn2cccnc12,7.76,2.12,-0.16
NCc1cccc(-c2ccccc2CNC2CCN(Cc3ccccc3)CC2)c1,6,5.52,6.92
N#Cc1cccc(C(=O)Nc2cccc(-c3ccc(C(=O)NCCCN4CCOCC4)cc3)c2)c1,6.85,5.61,5.11
CCOC(=O)N1NC(=O)N(c2ccccc2)C1(c1ccccc1)c1ccccc1,2.45,1.19,2.17
O=C(Nc1ccc2c(c1)CCC2)c1cnc(N2CCN(c3ccncc3)CC2)c(Cl)c1,54.2,63.6,37
O=C(Cn1c(CCc2cccc(F)c2F)cc(=O)c2ccccc21)N(CCN1CCCCC1)Cc1ccc(-c2ccc(C(F)(F)F)cc2)cc1,6.77,5.08,3.76
NC(=O)c1ccccc1Nc1nc(Nc2cc[nH]n2)ncc1Cl,6.52,4.28,7.47
CCN(CC)CCCOc1ccc(Nc2nccc(-c3c(-c4cccc(NC(=O)c5c(F)cccc5F)c4)nn4ccccc34)n2)cc1F,58,56.7,10.5
